Screening results: PubChem, National Center for Advancing Translational Sciences (NCATS)
AMA1-RON2 inh = qHTS for Inhibitors of AMA1-RON; Towards Development of Antimalarial Drug Lead: Primary Screen; Plasmodium falciparum AMA1 (3D7) - RON2 peptide interaction; actives 0.2% (n = 360,000); AlphaScreen AMA1-biotinylated RON2 peptide binding; AID 720542, 2013; Potency, µM (doses to about 58.2 µM), for the others: at the top dose activity change, negative = inhibition, most hits filed as inhibitors; active = well fitted inhibition curve with a large enough effect; inconclusive = small, poorly fitted or top-dose-only effect; inactive = no such curve, though single readings can be large or run the other way;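 also: potency is read from the fitted curve at half-maximal effect; 0% = vehicle wells and -100% = peptide control; nearly all actives have a fitted effect of over 45% in size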
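AMA1 (3D7) with his tag at 25 nM final met compounds first, then biotinylated RON2 peptide at 25 nM; detection used donor plus acceptor beads, 10 µg/mL apiece, read by AlphaScreen after 30 min at room temperature.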
Cycloheximide cs = Cycloheximide Counterscreen for Small Molecule Inhibitors of Shiga Toxin | actives 12% (n = 300,000) | AID 2314, 2010 | cell reporter, cycloheximide protein synthesis inhibition counterscreen | max response, %; in the data active = max response mostly above about 13%, no sharp cut-off; inactive = mostly below about 14%; also: read at 38.3 µM for the half of the compounds with a filed dose; 0% is about no effect
Lassa entry inh = qHTS for Inhibitors of binding or entry into cells for Lassa Virus. Lassa virus pseudotype entry inhibition, cell reporter. Potency, µM (doses to about 37.9 µM), inactives show at the highest dose activity change, negative = inhibition, actives largely listed as inhibitors. actives 1.2% (n = 300,000). AID 540256, 2011; calls by dose curve; tested in HEK293 cells; also: potency is read from the fitted curve at half-maximal effect; % is scaled to controls: 0 for no effect and ±100 for the full control effect; nearly all actives have a fitted effect of over 50% in size
Shiga toxin inh = A qHTS for Small Molecule Inhibitors of Shiga Toxin | Vero cells, Shiga toxin protein synthesis inhibition reporter | inhibition, % at 38.7 µM | actives 9.2% (n = 290,000) | AID 2315, 2010; in the data active = inhibition mostly above about 28%, no sharp cut-off; inactive = mostly below about 43%; also: 0% is about no effect
MARV entry inh = qHTS for inhibitors of binding or entry into cells for Marburg Virus; Marburg virus pseudotyped entry inhibition, cell reporter; Potency, µM (doses to about 37.8 µM), for inactives: at the highest dose activity change, negative = inhibition, usual class: inhibitors; actives 1.8% (n = 300,000); calls by dose curve; tested in HEK293 cells; also: potency is read from the fitted curve at half-maximal effect; % is scaled to controls: 0 for no effect and ±100 for the full control effect
* = called active by the depositor; ? = inconclusive; / = not tested or not shown; [ ] = remark or other dose. This excerpt belongs to a sample that is enriched for hits.

SMILES | AMA1-RON2 inh | Cycloheximide cs | Lassa entry inh | Shiga toxin inh | MARV entry inh
CCOC(=O)c1noc2ncnc(Nc3ccc(C)c(F)c3)c12 | / | / | 11.4%[46.1 µM] | / | /
Cc1ccc(NC(=O)c2cc(-c3cccc(O)c3)on2)cc1C | 7.1% | 46.8* | / | 77.8* | /
CC(=O)Nc1ccc(CCCCc2ccccc2)cc1 | 6.7% | / | -10.6%[46.1 µM] | / | ?
CC(=O)N1CCN(c2ccc(NC(=O)c3ccc(C(C)(C)C)cc3)cc2)CC1 | -5.6% | 32.2* | ? | 44.8* | ?
S=c1[nH]nc(-c2ccc(Br)cc2)n1-c1ccc2c(c1)OCCO2 | 79.8% | 12.5 | ? | 12.6 | -11.2%
CC(Cc1ccsc1)NC(=O)CCc1nnc(COc2ccccc2)o1 (stereo unspecified) | 39.9% | 19.0* | ? | 17.8 | 9.1%[46.1 µM]
O=C(C1=C[C@H](c2ccc(Br)cc2)C[C@H](OCCCCO)O1)N1CCOCC1 | 60.5% | 12.2* | / | 31.1 | /
Cc1ccc2nc(-c3ccccc3)oc(=O)c2c1 | 1.3% | 1.0 | / | 14.3 | /
Cc1ccc(/C=N/n2cnc3sc(-c4ccccc4)cc3c2=O)o1 | -3.4% | 23.5* | -0.6% | 46.5* | -4.0%
CCCc1nn(C)c(C(=O)Nc2ccccc2)c1Cl | -5.9% | 91.8* | ? | 72.1* | ?
COc1ccc(C(=O)Nc2nnc(S(=O)(=O)N3CCCc4ccccc43)s2)cc1 | / | / | 14.0%[46.1 µM] | / | /
CCN(CC)C(=O)/C=C/c1ccccc1 | -5.1% | / | / | / | /
N#C/C(=C\N1CCN(Cc2ccc3c(c2)OCO3)CC1)c1nc2ccccc2s1 | -26.0% | 11.8 | -5.3% | 50.1 | -10.5%
C=CCn1c(SCC(=O)Nc2cc(C)on2)nc2ccccc21 | -7.9% | / | / | / | /
Cc1ccc(CNS(=O)(=O)c2ccccc2[N+](=O)[O-])cc1 | -1.2% | 29.4* | 0.0% | 55.2 | -12.6%
NS(=O)(=O)c1ccc(CCNC(=O)NC23CC4CC(CC(C4)C2)C3)cc1 | -2.2% | -3.3 | / | -9.6 | /
O=C(Nc1ccccn1)c1ccc(Br)c(S(=O)(=O)N2CCCCC2)c1 | 6.8% | -1.9 | 4.0% | -1.5 | 8.3%
CCCC(=O)Nc1nnc(/C=C/c2ccccc2)s1 | 9.9% | 25.9* | / | 40.4* | /
Cc1cc(C)cc(COc2ccc3c(C)c(CC(=O)O)c(=O)oc3c2C)c1 | -0.7% | -2.8 | 25.8%[46.1 µM] | -2.8 | 13.5%[46.1 µM]
Cc1ccc(S(=O)(=O)CCC(=O)Nc2ccc3nc(C)sc3c2)cc1 | 9.6% | 3.8 | -18.9% | -3.8 | -5.8%
COc1ccc(C2NN=C(c3ccc(C)cc3)S2)cc1OC (stereo unspecified) | -1.7% | 37.7* | / | 92.3* | 5.8%[46.1 µM]
O=C(Nc1ccccn1)c1ccc(Br)c(S(=O)(=O)N2CCCC2)c1 | -0.4% | 33.9* | 9.9% | 50.3* | -0.1%
Cc1ccc(NC(=S)N/N=C2/CCCCc3ccccc32)cc1 | 37.5% | 16.7* | / | 23.2 | /
COc1ccc(N2CC(NC(=O)COc3ccc(F)cc3)CC2=O)cc1OC (stereo unspecified) | / | / | -0.2%[46.1 µM] | / | /
CN1c2ccccc2C(C)(C)C12CC(CCl)=NO2 (stereo unspecified) | -8.0% | -3.0 | ? | 14.6 | -4.7%
SMILES | AMA1-RON2 inh | Cycloheximide cs | Lassa entry inh | Shiga toxin inh | MARV entry inh
Cc1ccnc(NC(c2cccnc2)c2ccc3cccnc3c2O)c1 (stereo unspecified) | -80.0% | -2.0 | ? | -10.8 | 8.91µM*
CN(CCCN1CCOCC1)Cc1cn(C)nc1-c1ccccc1F | -0.4% | -2.3 | 6.7% | -7.9 | 11.8%[46.1 µM]
Cc1cc(C)cc(-n2c(C)nc3cc(C(=O)NCc4ccccc4Cl)ccc32)c1 | / | / | 20.6%[46.1 µM] | / | /
CCCCN(C)C(=O)c1oc2ccc(S(=O)(=O)N3CCCCCC3)cc2c1C | 8.4% | -5.1 | 13.9%[14.3 µM] | -18.2 | 5.1%
COc1ccc(C(=O)/C=C/Nc2ccc([N+](=O)[O-])cc2)cc1 | 1.1% | 85.0* | 1.2% | 113.6* | 19.6%
COC(=O)C(Cc1ccc(OC(=O)c2ccc(Cl)cc2)cc1)N1Cc2ccccc2C1=O (stereo unspecified) | -3.9% | 44.1* | 9.4% | 126.4* | ?
CC1=NOC(=O)/C1=C/c1ccc2c(c1)OCO2 | -3.7% | 1.0 | / | -12.6 | /
O=[N+]([O-])c1ccc2nc(-c3cccnc3)[nH]c2c1 | -0.1% | 21.3* | 29.3% | 59.7 | 18.7%
COc1cccc(N2C(=O)CC(NNC(=O)c3cccs3)C2=O)c1 (stereo unspecified) | -1.1% | 19.0* | 12.1% | 43.1* | 7.7%
COc1cccc2c(=O)cc(C)n(CC(=O)Nc3cccc(C)c3)c12 | -1.1% | -6.0 | -30.1% | -17.5 | -38.9%
